The nature of assay [1]: ATG_PXRE_CIS: Attagene CIS-FACTORIAL HepG2 Assay for human Pregnane X Receptor Element (PXRE) (AID 2282957). The settings on record: HepG2 Attagene CIS-FACTORIAL PXRE reporter, mRNA; actives raise or lower the signal. Summed up:
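Endogenous transcription factor activity in HepG2 was gauged through induction of reporter mRNA driven by a cis-regulating promoter element, sampled 24 h post-treatment. Activity was fitted in both directions against DMSO negative control.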

Assay [2] can be described thus: ATG_PPRE_CIS: Attagene CIS-FACTORIAL HepG2 Assay for human Peroxisome Proliferator-activated Response Element (PPRE) (AID 2282958). The note with it: HepG2 PPRE cis-element reporter, Attagene transcription factor profiling; actives raise or lower the signal. Summed up: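 In this cell-based multiplex, a PPRE cis element drives a reporter sequence in transiently transfected HepG2 cells. Following 24 h treatment, labeled cDNA amplicons are sized and quantified by capillary electrophoresis, with DMSO defining baseline.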

The nature of assay [3]: ATG_RORE_CIS: Attagene CIS-FACTORIAL HepG2 Assay for human RAR-related Orphan Receptor Element (RORE) (AID 2282959). The settings on record: HepG2 Attagene cis-factorial RORE reporter, mRNA; actives raise or lower the signal. Summed up:
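Endogenous factor activity at a cis response element is read as reporter transcript levels in HepG2 cells, 24 h post-dose. Transcripts are quantified by RT-PCR with capillary electrophoresis, and data fitted in both directions against DMSO.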

The nature of assay [4]: ATG_Sox_CIS: Attagene CIS-FACTORIAL HepG2 Assay for human SRY-box transcription factor (SOX) (AID 2282960). The settings on record: HepG2 Attagene cis-factorial SOX reporter, mRNA; actives raise or lower the signal. The gist of the method:
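Measures mRNA induction of a SOX1-associated reporter in HepG2 after 24 h dosing. Fluorescently labelled RT-PCR fragments are separated by capillary electrophoresis, and gain or loss relative to DMSO control is fitted.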

The target of assay [5] is Transcription factor Sp1 (Homo sapiens) (UniProt P08047). The assay is described as follows: ATG_Sp1_CIS: Attagene CIS-FACTORIAL HepG2 Assay for human Specificity Protein 1 (Sp1) (AID 2282961). The settings on record: HepG2 Sp1 cis-reporter transcription, actives raise or lower the signal. The gist of the method:
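Cells: HepG2, transiently transfected with cis-regulated multiplexed reporters. Exposure: 24 h. Detection: reporter transcripts amplified, fluorescently labeled, restriction-digested and sized by capillary electrophoresis. Analysis: bidirectional fit relative to DMSO.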

The nature of assay [6]: ATG_SREBP_CIS: Attagene CIS-FACTORIAL HepG2 Assay for human Sterol Regulatory Element Binding (SREBP) (AID 2282962). The settings on record: HepG2 Attagene cis-factorial SREBP reporter, mRNA; actives raise or lower the signal. The gist of the method:
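Endogenous SREBP activity read as cis-element-driven reporter transcript in transiently transfected HepG2, 24 h post-dosing; quantified via RT-PCR plus capillary electrophoresis of fluorescent fragments. Gain or loss of signal fitted relative to DMSO baseline.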

Assay [7] has as its target Signal transducer and activator of transcription 3 (Homo sapiens) (UniProt P40763). The assay is described as follows: ATG_STAT3_CIS: Attagene CIS-FACTORIAL HepG2 Assay for human Signal Transducer and Activator of Transcription 3 (STAT3) (AID 2282963). The note with it: HepG2, Attagene cis-factorial STAT3 reporter transcription; actives raise or lower the signal. Summed up:
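Fluorescence intensity of 6-FAM-labelled reporter fragments, separated by capillary electrophoresis after RT-PCR, gave the signal. Cells were HepG2 transfected with cis-element reporter units and treated 24 h; fitting was bidirectional relative to DMSO.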

Assay [8] in a line: ATG_TA_CIS: Attagene CIS-FACTORIAL HepG2 Assay for human TA Basal Promoter (AID 2282964). The settings on record: HepG2 Attagene CIS-factorial TA basal promoter reporter; actives raise or lower the signal. Summed up: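 Transfected HepG2, 24 h compound exposure; RNA → RT-PCR → FAM primer extension → HpaI cut → CE fluorescence. Gain/loss-of-signal fitted against DMSO negative control. Background-control readout.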

The nature of assay [9]: ATG_TCF_b_cat_CIS: Attagene CIS-FACTORIAL HepG2 Assay for human T-Cell-Factor with beta-catenin (TCF/b-cat) (AID 2282965). The note with it: HepG2 TCF/beta-catenin cis-reporter transcription, actives raise or lower the signal. Summed up: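 HepG2, transient MRTU transfection, cis-element-driven reporters (endogenous TFs). 24 h compound exposure. Readout: reporter mRNA by RT-PCR + 6-FAM primer extension, HpaI digest, capillary electrophoresis. Gain/loss fit vs DMSO baseline.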

Assay [10] in a line: ATG_TAL_CIS: Attagene CIS-FACTORIAL HepG2 Assay for human TAL Basal Promoter (AID 2282966).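 Note: background control endpoint measuring basal TAL promoter reporter mRNA not a specific factor.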 The note with it: HepG2 Attagene cis-factorial TAL promoter reporter; actives raise or lower the signal. The gist of the method: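 Endogenous transcription-factor activity is sensed in HepG2 cells through transfected cis-promoter reporter constructs. After 24 h dosing, reporter transcripts are quantified by RT-PCR and capillary electrophoresis. Gain or loss of signal is fitted relative to DMSO.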

Assay [11] in a line: ATG_TGFb_CIS: Attagene CIS-FACTORIAL HepG2 Assay for human Transforming Growth Factor (TGF) (AID 2282967). The settings on record: HepG2 Attagene CIS TGFb reporter, mRNA transcription; actives raise or lower the signal. Summed up: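 Readout: fluorescently labeled reporter cDNA fragments resolved by capillary electrophoresis after RT-PCR. Transfected HepG2 cells dosed for 24 h; endogenous TF activity at TGFB1-linked cis element; gain or loss fitted relative to DMSO.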

A short description of assay [12]: ATG_VDRE_CIS: Attagene CIS-FACTORIAL HepG2 Assay for human Vitamin D Receptor Element (VDRE) (AID 2282968). The settings on record: HepG2 VDRE cis-reporter transcription, actives raise or lower the signal. Summed up: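 Compounds were applied for 24 h to HepG2 cells transfected with promoter-regulated reporter units. Total RNA was reverse-transcribed, and reporter amplicons were fluorescently labelled and sized by capillary electrophoresis.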

Assay [13] deals with Nuclear receptor subfamily 1 group I member 3 (Homo sapiens) (UniProt Q14994). The assay is described as follows: ATG_CAR_TRANS: Attagene TRANS-FACTORIAL HepG2 Assay for human Constitutive Androstane Receptor (CAR) (AID 2282969; active = hit-call score of the fitted dose curve at least 0.9, where 1 is the maximum;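 note: activators raise reporter mRNA above DMSO so AC50 marks induction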). The note with it: HepG2 Attagene TRANS-FACTORIAL CAR reporter. Summed up: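 Transiently transfected HepG2, multiplex TRANS reporters (CAR-Gal4 chimera driving GAL4-UAS reporter). 24 h dosing. Readout: reporter transcript by RT-PCR + capillary electrophoresis, fluorescence intensity; positive direction vs DMSO.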
Nuclear receptor subfamily 1 group I member 3 (Homo sapiens), sequence (Q14994 whole entry, looked up, the tested form may be a part): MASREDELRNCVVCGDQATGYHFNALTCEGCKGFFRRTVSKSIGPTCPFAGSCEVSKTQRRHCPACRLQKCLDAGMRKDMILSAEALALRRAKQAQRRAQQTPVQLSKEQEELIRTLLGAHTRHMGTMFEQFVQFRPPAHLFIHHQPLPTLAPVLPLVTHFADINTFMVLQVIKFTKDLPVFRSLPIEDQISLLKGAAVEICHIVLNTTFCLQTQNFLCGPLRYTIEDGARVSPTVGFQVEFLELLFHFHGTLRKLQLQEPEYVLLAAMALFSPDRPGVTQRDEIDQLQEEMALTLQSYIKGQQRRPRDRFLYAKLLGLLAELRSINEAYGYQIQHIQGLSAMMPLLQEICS

Assay [14] concerns the target Estrogen receptor (Homo sapiens) (UniProt P03372). The experiment in a line: ATG_ERa_TRANS: Attagene TRANS-FACTORIAL HepG2 Assay for human Estrogen Receptor alpha (ERa) (AID 2282970; active = hit-call score of the fitted dose curve at least 0.9, where 1 is the maximum). The settings on record: HepG2 Attagene TRANS ERa GAL4 reporter, mRNA. Summed up:
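Transfected HepG2 cells carrying GAL4-UAS-driven reporter units were dosed for 24 hours. Total RNA was reverse-transcribed, reporter sequences PCR-amplified, FAM-labelled, HpaI-digested and resolved by capillary electrophoresis. Increases over DMSO control defined activity.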

The target in assay [15] is X-box-binding protein 1 (Homo sapiens) (UniProt P17861). The assay is described as follows: ATG_Xbp1_CIS: Attagene CIS-FACTORIAL HepG2 Assay for human X-box Binding Protein 1 (XBP1) (AID 2282972). The settings on record: HepG2 XBP1 cis-element reporter, Attagene multiplex; actives raise or lower the signal. Summed up: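 Reporter transcripts were quantified by RT-PCR with fluorescent primer extension and capillary electrophoresis after 24 h chemical exposure. Cells: transiently transfected HepG2 carrying cis-regulated reporter constructs; data fitted bidirectionally relative to DMSO.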
X-box-binding protein 1 (Homo sapiens), sequence (P17861 whole entry, looked up): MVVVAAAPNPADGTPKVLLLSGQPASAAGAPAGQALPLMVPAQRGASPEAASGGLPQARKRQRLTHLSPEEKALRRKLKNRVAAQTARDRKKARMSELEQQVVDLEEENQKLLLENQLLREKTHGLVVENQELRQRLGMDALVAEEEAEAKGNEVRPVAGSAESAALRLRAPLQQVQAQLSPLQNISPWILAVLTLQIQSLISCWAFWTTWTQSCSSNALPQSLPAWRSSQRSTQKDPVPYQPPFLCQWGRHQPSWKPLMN

The nature of assay [16]: ATG_M_19_TRANS: Attagene TRANS-FACTORIAL HepG2 Assay for M19 Transcription Factor (Internal Marker) (AID 2282974; active = hit-call score of the fitted dose curve at least 0.9, where 1 is the maximum). The settings on record: HepG2 Attagene TRANS-FACTORIAL M19 internal marker reporter. Summed up:
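Reporter mRNA induction was measured in transfected HepG2 cells 24 h after dosing. Endpoint fitted upward relative to DMSO and serves as a background control within the multiplexed TRANS panel.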

A short description of assay [17]: ATG_GAL4_TRANS: Attagene TRANS-FACTORIAL HepG2 Assay for GAL4 (Internal Marker) (AID 2282976; active = hit-call score of the fitted dose curve at least 0.9, where 1 is the maximum). The settings on record: HepG2 Attagene TRANS GAL4 internal marker reporter. The gist of the method: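 Fluorescence from capillary electrophoresis of labelled RT-PCR products quantifies reporter mRNA induction after 24 h dosing of HepG2 cells carrying transfected GAL4-UAS reporter transcription units. Vehicle DMSO serves as baseline.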

For assay [18], the target named is Steroid hormone receptor ERR1 (Homo sapiens) (UniProt P11474). The experiment in a line: ATG_ERRa_TRANS: Attagene TRANS-FACTORIAL HepG2 Assay for human Estrogen-Related Receptor alpha (ERRa) (AID 2282971; active = hit-call score of the fitted dose curve at least 0.9, where 1 is the maximum). The settings on record: HepG2 Attagene TRANS reporter, ERRa transactivation. Summed up:
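HepG2 cells were transiently transfected with multiple GAL4-UAS reporter units, then dosed with compound for 24 h. Total RNA was reverse-transcribed, reporter cDNA PCR-amplified and fluorescently labelled, and fragments resolved by capillary electrophoresis; induction was compared with DMSO.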

Molecules are shown by their SMILES. “And” between values parts separate entries of the source, which are not always exact repeats. Equal entries are not always repeated. Records with an inconclusive call do not appear. Where a structure was tested more than once in an assay, its records may differ in their call. The source made the active and inactive calls. Rule for the calls, unless noted: active = hit-call score of the fitted dose curve at least 0.9, where 1 is the maximum; inactive = score below 0.9.

Signal transducer and activator of transcription 3 (Homo sapiens), sequence (P40763 whole entry, looked up, the tested form may be a part): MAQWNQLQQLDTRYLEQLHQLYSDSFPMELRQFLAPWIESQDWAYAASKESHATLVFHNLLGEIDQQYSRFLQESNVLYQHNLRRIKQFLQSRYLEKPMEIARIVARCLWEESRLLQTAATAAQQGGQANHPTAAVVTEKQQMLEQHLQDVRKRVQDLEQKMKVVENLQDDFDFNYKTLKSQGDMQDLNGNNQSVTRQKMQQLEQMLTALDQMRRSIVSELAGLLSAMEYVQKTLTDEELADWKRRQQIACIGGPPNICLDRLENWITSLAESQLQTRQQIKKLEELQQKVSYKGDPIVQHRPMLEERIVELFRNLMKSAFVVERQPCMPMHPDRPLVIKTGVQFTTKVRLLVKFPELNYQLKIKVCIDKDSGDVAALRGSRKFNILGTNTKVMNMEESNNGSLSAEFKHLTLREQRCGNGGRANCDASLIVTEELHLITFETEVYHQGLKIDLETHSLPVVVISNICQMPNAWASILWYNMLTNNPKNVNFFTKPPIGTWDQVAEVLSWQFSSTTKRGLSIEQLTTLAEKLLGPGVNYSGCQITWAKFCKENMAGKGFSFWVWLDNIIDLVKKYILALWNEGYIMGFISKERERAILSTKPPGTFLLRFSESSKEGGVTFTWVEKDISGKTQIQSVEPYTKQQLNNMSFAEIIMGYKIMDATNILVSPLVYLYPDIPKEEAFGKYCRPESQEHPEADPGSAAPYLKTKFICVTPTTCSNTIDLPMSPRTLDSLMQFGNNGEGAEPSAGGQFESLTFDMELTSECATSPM
Estrogen receptor (Homo sapiens), sequence (P03372 whole entry, looked up, the tested form may be a part): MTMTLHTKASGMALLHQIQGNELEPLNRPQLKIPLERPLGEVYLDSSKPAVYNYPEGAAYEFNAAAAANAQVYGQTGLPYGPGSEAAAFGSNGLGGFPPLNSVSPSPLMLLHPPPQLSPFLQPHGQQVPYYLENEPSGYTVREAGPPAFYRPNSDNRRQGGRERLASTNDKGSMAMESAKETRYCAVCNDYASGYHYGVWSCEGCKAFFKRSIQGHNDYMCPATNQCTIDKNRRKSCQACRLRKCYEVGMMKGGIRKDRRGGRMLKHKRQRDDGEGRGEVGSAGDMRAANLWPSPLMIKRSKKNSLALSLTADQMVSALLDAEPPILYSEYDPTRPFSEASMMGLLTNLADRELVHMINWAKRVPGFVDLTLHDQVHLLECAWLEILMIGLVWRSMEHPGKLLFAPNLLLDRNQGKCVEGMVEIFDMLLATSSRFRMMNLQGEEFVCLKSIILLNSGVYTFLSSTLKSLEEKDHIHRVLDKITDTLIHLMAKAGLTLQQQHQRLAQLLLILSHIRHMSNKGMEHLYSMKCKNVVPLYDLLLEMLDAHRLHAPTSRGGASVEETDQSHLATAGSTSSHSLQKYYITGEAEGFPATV
Transcription factor Sp1 (Homo sapiens), sequence (P08047 whole entry, looked up): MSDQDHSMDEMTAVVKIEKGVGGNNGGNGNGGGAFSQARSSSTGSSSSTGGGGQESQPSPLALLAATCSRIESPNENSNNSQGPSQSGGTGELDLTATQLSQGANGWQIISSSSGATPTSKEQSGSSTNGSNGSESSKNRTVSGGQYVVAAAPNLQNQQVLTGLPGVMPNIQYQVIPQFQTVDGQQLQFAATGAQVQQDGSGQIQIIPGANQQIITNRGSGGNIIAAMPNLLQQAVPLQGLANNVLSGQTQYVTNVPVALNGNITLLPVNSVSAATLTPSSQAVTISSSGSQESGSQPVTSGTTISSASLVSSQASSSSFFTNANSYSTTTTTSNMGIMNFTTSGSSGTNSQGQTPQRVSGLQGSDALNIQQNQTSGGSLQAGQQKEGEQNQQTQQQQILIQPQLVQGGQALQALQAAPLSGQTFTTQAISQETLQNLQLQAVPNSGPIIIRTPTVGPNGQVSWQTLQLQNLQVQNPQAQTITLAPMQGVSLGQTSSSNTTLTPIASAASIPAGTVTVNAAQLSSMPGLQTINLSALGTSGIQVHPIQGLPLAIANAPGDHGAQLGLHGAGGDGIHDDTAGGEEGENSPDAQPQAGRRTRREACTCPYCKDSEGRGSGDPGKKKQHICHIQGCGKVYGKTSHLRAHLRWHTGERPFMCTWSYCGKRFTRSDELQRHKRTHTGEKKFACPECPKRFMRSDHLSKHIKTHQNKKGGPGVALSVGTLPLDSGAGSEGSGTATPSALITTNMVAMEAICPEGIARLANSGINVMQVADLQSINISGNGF
Steroid hormone receptor ERR1 (Homo sapiens), sequence (P11474 whole entry, looked up, the tested form may be a part): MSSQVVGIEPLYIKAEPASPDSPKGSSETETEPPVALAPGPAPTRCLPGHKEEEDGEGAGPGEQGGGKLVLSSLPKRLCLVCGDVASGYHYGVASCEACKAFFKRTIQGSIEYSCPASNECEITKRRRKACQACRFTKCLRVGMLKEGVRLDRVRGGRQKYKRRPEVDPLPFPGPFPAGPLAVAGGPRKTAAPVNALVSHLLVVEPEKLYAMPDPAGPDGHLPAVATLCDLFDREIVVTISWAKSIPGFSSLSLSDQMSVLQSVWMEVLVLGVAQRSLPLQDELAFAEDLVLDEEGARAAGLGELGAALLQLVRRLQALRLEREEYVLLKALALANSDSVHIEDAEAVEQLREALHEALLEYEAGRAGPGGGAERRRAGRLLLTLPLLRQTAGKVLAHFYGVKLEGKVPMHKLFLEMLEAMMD

With `Cc1ccccc1O`, the result in assay [1], in assay [2], in assay [3], in assay [4], in assay [5] and in assay [6] was inactive. Moreover, the call in [7], in assay [8], in [9], in assay [10], in assay [11] and in assay [12] was inactive. For the same compound, the compound was called inactive in assay [13], in assay [14], in [15], in [16] and in [17].
As for `O=C(O)C(F)(F)C(F)(F)C(F)(F)C(F)(F)C(F)(F)C(F)(F)C(F)(F)C(F)(F)C(F)(F)F`, the concentration at half-maximal activity (AC50) is 47.5 µM (active) and 14.8 µM (active) in assay [2]; 50.5 µM (active) and 32.8 µM (active) in [3]; 33.4 µM (active) in [4]; 45 µM (active) and 35.7 µM (active) and 14.7 µM (active) in [9]; 61.9 µM (active) in assay [10]; 48.9 µM (active) and 14.6 µM (active) in [11]. The AC50 in assay [14] is 25.4 µM (active) and 22.6 µM (active) and 17.2 µM (active). Besides, the call in assay [2], in assay [3], in assay [4], in [5], in assay [6] and in assay [7] was inactive. In addition, the compound was classed as inactive in [8], in assay [10], in [11], in assay [13], in assay [18] and in assay [16]. Further, the compound was classed as inactive in assay [17].
In the case of `Nn1cnnc1`, the result in [1], in assay [2], in assay [3], in assay [4], in [5] and in assay [6] was inactive. Besides, the compound was classed as inactive in assay [7], in [8], in [9], in assay [10], in [11] and in assay [12]. For the same compound, in assay [14], the half-maximal activity concentration (AC50) is 26 µM (active).
With `Cc1ccccc1[N+](=O)[O-]`, the result in [1], in assay [2], in assay [3], in assay [4], in assay [5] and in assay [6] was inactive. For the same compound, the outcome in assay [7], in assay [8], in [9], in [10], in [11] and in assay [12] was inactive. For the same compound, the result in assay [13] and in [17] was inactive.
With `Cc1cc2c3c(c1)C(c1ccccc1)=N[C@@H](NC(=O)c1ccncc1)C(=O)N3CC2`, the AC50 was 909 nM (active) in assay [1]; 6.95 µM (active) in assay [3]; 181 µM (active) in assay [5]; 19.9 µM (active) in assay [6]; 100 µM (active) in [8]; 35.8 µM (active) in assay [9]. The AC50 is 5.69 µM (active) in assay [12] and 100 µM (active) in assay [15]. The call in [2], in [4], in assay [7], in [10], in [11] and in assay [14] was inactive. Also, the result in assay [16] and in assay [17] was inactive.
Consider `N#Cc1ccc(N(CC(N)=O)CC(F)(F)F)cc1C(F)(F)F`, for which the outcome in assay [1], in [2], in assay [3], in assay [4], in assay [5] and in assay [6] was inactive. Moreover, the compound was called inactive in assay [7], in assay [8], in assay [9], in assay [10], in assay [11] and in assay [12]. The outcome in assay [14], in assay [15], in [16] and in assay [17] was inactive.
For the compound `O=S(=O)(O)C(F)(F)C(F)(F)C(F)(F)C(F)(F)C(F)(F)C(F)(F)F`, the half-maximal activity concentration (AC50) in assay [1] was 51.4 µM (active) [middle of 4 runs]; in assay [2], 97.7 µM (active) [middle of 4 runs]; in assay [14], 105 µM (active). In addition, the compound was classed as inactive in [3], in assay [4], in [5], in assay [6], in assay [7] and in [8]. Besides, the outcome in assay [9], in [10], in assay [11], in assay [12], in assay [13] and in assay [14] was inactive. Moreover, the result in assay [16] and in assay [17] was inactive.

(Values after PubChem BioAssay (EPA / NIEHS).)
